Screening results as filed in PubChem BioAssay.
In the library only some 7.5% were active in any assay of this set; here they are far more common.
HCV inhibitor = blocks hepatitis C virus | 3.4% of 340,000 active | Potency, µM (titrated, usually from 41.8 µM), hits mostly inhibitors | Huh7.5.1 HCVcc-Cre infection, luciferase reporter, 44 h
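1,000 cells/well; 4 h culture; + compound; + HCVcc-Cre (~0.5 moi); 44 h; luciferase substrate, RT 15 min; read 15 sec.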
Giardia FBPA inh = blocks Giardia fructose-bisphosphate aldolase activity; A8B2U2; purified Giardia FBPA; Potency, µM (titrated, usually from 59.6 µM), actives largely listed as inhibitors; 0.71% of 290,000 active; AID 2451; further: nearly all actives have a fitted effect of over 55% in size
Target sequence (A8B2U2 whole entry, looked up): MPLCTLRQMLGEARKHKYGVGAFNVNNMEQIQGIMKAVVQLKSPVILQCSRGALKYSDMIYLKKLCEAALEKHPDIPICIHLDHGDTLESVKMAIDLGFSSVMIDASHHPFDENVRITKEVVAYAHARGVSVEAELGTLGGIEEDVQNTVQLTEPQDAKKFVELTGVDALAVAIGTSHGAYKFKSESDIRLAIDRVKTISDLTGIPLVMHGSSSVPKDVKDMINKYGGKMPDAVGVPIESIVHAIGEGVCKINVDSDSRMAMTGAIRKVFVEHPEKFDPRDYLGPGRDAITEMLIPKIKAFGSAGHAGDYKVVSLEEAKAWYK
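Giardia FBPA (40 nM reagent) was preincubated 10 min at RT with compound (up to 57.5 uM final), then substrate plus GAPDH/TPI/NAD/arsenate coupling system with diaphorase/resazurin was added; resorufin fluorescence (525/598 nm) was read after 20 min.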
FMDV antiviral = foot and mouth disease virus antiviral activity | Potency, µM (titrated, usually from 57.9 µM), usual class: inhibitors | FMDV antiviral cell-based qHTS | 1.2% of 410,000 active | AID 1159524; calls by dose curve; tested in HEK293T cells; further: read-out not given here; nearly all actives have a fitted effect of over 45% in size
VACV Venus inh = inhibitors of vaccinia virus (Venus reporter); 0.46% of 330,000 active; Potency, µM (top dose mostly 36.5 µM), hits mostly inhibitors; Vaccinia virus Venus reporter expression, fluorescence; AID 720580; calls by dose curve; tested in A549 cells; further: nearly all actives have a fitted effect of over 30% in size
Vaccinia mCherry = vaccinia inhibition (mCherry reporter) | AID 720579 | Potency, µM (top dose mostly 36.5 µM), actives largely listed as inhibitors | 0.63% of 310,000 active | Vaccinia virus mCherry reporter infection, fluorescence; calls by dose curve; tested in A549 cells; further: nearly all actives have a fitted effect of over 35% in size
HCMV inh = blocks human cytomegalovirus replication; activity change, negative = inhibition, % at 57.5 µM; HFF cells, HCMV-luciferase reporter, 72 h; stronger effect = lower value; 4.5% of 410,000 active; AID 1259415; in the data active means activity change below about -60%; inconclusive means no clear call, values can overlap the other calls; inactive means above about -39%
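HFF cells seeded 16 h at 37C, treated with compounds, infected with luciferase-reporter HCMV at MOI 1 PFU/cell; luciferase read at 72 h post infection, normalized to buffer-only and Salinomycin controls.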
Hits are given with their value; n = inactive; u = inconclusive; x = no result given; ! = repeats disagree; [ ] = another dose, or the depositor's remark. Unless noted, the call rests on the fitted dose curve; in most records, active means well fitted curve in the direction sought with a large enough effect; inconclusive means small, poorly fitted or top-dose-only effect, or another doubt; inactive means no such curve, though single readings can be large; an effect the other way counts as inactive or inconclusive.

SMILES	HCV inhibitor	Giardia FBPA inh	FMDV antiviral	VACV Venus inh	Vaccinia mCherry	HCMV inh
Cc1ccc(C)n1-c1nnc(N2CCCC(C(=O)Nc3ccccc3Br)C2)s1 (stereo not given)	x	x	n	n	n	n
CCOC(=O)CS(=O)(=O)c1nc(-c2ccccc2)cc(C(F)(F)F)n1	u	n	22µM	10µM	x	-103
O=C(c1cc(-c2ccccc2)nc2ccccc12)N1N=C(C(F)F)CC1(O)C(F)F (stereo not given)	n	n	n	n	n	n
N#CCCn1c(-c2nonc2NC(=O)c2ccccc2Cl)nc2ccccc21	n	n	n	n	n	n
CSc1ccc(CNC(=O)CCn2ccc3cc(S(=O)(=O)N4CCCC4)ccc32)cc1	u	n	n	n	n	n
COc1ccc2[nH]c(=O)c(CN(Cc3cccs3)Cc3nnnn3C(C)(C)C)cc2c1	n	n	n	n	n	-67.0
CC(=O)N1CCC2(CC1)CN(c1ccccc1)C2	x	n	n	x	x	x
COc1ccc(-c2cc(-c3ccccc3)c(C#N)c(S(C)(=O)=O)n2)cc1	n	n	39.8µM	n	n	-65.7
CC(c1ccccc1)N1C(=O)/C(=C/c2ccncc2)SC1=S (stereo not given)	u	n	32µM	x	x	n
CC(C)(C)c1ccc(C(=O)Nc2ccc([N+](=O)[O-])cn2)cc1	n	n	n	n	n	n
CCCCCC1C(=O)O[C@H](C)[C@@H](NC(=O)c2cccc(NC=O)c2O)C(=O)OC(C)C1OC(=O)CC(C)C (stereo not given in full)	x	n	40µM	n	n	x
C[C@@H]1COc2cc(N3CCC[C@H]3CO)ccc2S(=O)(=O)N1	x	x	n	n	n	n
Cc1ccc2c(c1)N(C(=O)CCC(=O)NCCN1CCOCC1)CC(C)O2 (stereo not given)	n	n	n	n	u	n
NC(=S)n1[nH]c(-c2ccc([N+](=O)[O-])cc2)c(N=Nc2cccc(Cl)c2)c1=O	13µM	n	u	n	n	-101
O=C(NCCCN1CCCC1=O)C(=O)NCC1OCCN1S(=O)(=O)c1cc(F)ccc1F (stereo not given)	x	x	u	n	n	n
COc1ccc(OC)c(CCNC(=O)Cn2nc(C)c3c(C)n(-c4ccccc4)nc3c2=O)c1	u	n	u	n	n	u
C/C(=C\c1ccc(N)cc1)c1nc2ccccc2[nH]1	n	n	n	x	x	n
CCOC(=O)c1sc(N)nc1C(F)(F)F	n	x	n	n	n	n
COc1ccc(C(=O)CN2CCN(CCN3C(=O)c4cccc5cccc(c45)C3=O)CC2)cc1	10µM	x	u	n	n	n
CN(C)S(=O)(=O)c1cccc(NC(=O)CN2C(=O)NC3(CCc4ccccc4C3)C2=O)c1 (stereo not given)	n	n	n	n	n	n
CN(Cc1ccccc1)C(=O)c1cccc(NC(=O)Cc2ccc([N+](=O)[O-])cc2)c1	u	x	u	u	u	n
CCOc1ccccc1C(=O)Nc1nn[nH]n1	3.2µM	u	n	n	n	u
COC(=O)c1cc2occc2n1CC(=O)Nc1ccc(C)cc1C	u	n	n	n	n	-63
Cn1c(=O)[nH]c(=O)c2c1nc(Br)n2CCOc1ccccc1	n	n	17.8µM	x	x	n
COc1cc(OC)c(NC(=O)c2cc(C(C)=O)n3ccccc23)cc1Cl	x	x	n	n	n	n
SMILES	HCV inhibitor	Giardia FBPA inh	FMDV antiviral	VACV Venus inh	Vaccinia mCherry	HCMV inh
Cn1cc(C(=O)N/N=C/c2c(O)ccc3ccccc23)ccc1=O	4.47µM	n	n	u	u	-98.9
CC(=O)Oc1ccc2ccc(=O)oc2c1	u	n	n	0.0025µM	100µM	n
COc1ccc(-c2nc3cc(C(C)C)ccc3o2)cc1NC(=O)c1ccccc1[N+](=O)[O-]	x	x	n	n	u	n
COc1ccc(/C=C/C2=CC(C)(C)NC(=S)N2)cc1	u	n	n	n	n	u
O=C(O)c1ccccc1-c1ccccc1C(=O)Nc1cccc(O)c1	n	n	n	n	n	n
COc1ccc(S(=O)(=O)NCC(c2cccnc2)N2CCN(c3ccccc3)CC2)cc1C (stereo not given)	u	n	n	10µM	n[1.46 µM]	n
C=CCn1cc(CN2CCC(C(=O)Nc3cccc(-c4cccc(F)c4)c3)CC2)c(C)n1	u	x	u	u	u	n
CCOC(=O)c1c(Nc2ccc(Cl)cc2)sc(/C=C2\C=Nc3ccccc32)c1O	u	n	n	n	n	-73.2!
COc1ccc(C(CNC(=O)c2cccc(S(=O)(=O)Nc3ccc(C)cc3)c2)N2CCCCC2)cc1 (stereo not given)	3.16µM	x	n	n	n	n
CCOc1ccccc1C(=O)Nc1nnc(SCC(=O)N2CCOCC2)s1	n	n	n	n	n	u
CCOC(=O)c1c(NC(=O)CSc2ncnc3ccccc23)sc(C(C)=O)c1C	11µM	n	25µM	n	n	n
CC(C)(C)OC(=O)NCCCCCNC(=O)c1nc[nH]c1C(=O)NCc1ccc(CNC(=O)OC(C)(C)C)cc1	8.9µM	x	16µM	u	u	-95
Cc1cc(C)c(C(=O)/C=C/c2cccs2)c(=O)[nH]1	n	n	n	x	x	-63.6
O=C(Nc1cccnc1)c1ccc(N2CCCC2)c([N+](=O)[O-])c1	11.2µM	n	n	n	n	n
O=C(CSc1nc2ccsc2c(=O)n1NC(=O)c1ccccc1)NCc1ccco1	n	n	n	n	n	n
COC(=O)c1c(Cc2ccccc2Cl)c[nH]c1C	n	n	n	n	n	-67.2
CC1(C)CC(=O)c2c(oc3cc(O)c(O)cc23)C1	n	3.15µM	n	x	x	n
CC1(C(=O)NS(=O)(=O)c2ccc3ccccc3c2)CCN1C(=O)Cc1ccc(-c2ccccc2)cc1 (stereo not given)	x	x	n	n	n	n
C[N+]1(C)CCc2cc3c(cc2[C@@H]1[C@@H]1C(=O)Oc2c1ccc1c2OCO1)OCO3	x	n	n	x	x	x
CCOc1ccccc1C=NNC(=O)C(=O)NN=Cc1ccccc1OCC	n	x	n	n	n	n
CC(=O)Oc1cc2c(cc1Cl)C1(CC(c3ccccc3Cl)O2)CC(C)(C)NC(=S)N1 (stereo not given)	10µM	n	u	u	n	n
CCOc1cccc(C(=O)N(Cc2ccc(F)cc2)Cc2ccco2)c1	x	x	n	n	n	n
Cc1ccc2nc(-c3ccc(C)c(NC(=O)COc4ccc(Cl)cc4)c3)oc2c1	x	x	x	n	n	x
Cc1ccc(C)c(S(=O)(=O)N2CCN(C(=O)C3CCN(C(=O)c4ccc(F)cc4)CC3)CC2)c1	u	x	n	n	n	u
CN1C(=O)/C(=C/c2ccc3c(c2)OCO3)N=C1c1ccccc1	n	n	n	n	n	-101
SMILES	HCV inhibitor	Giardia FBPA inh	FMDV antiviral	VACV Venus inh	Vaccinia mCherry	HCMV inh
N/C(=N\OC(=O)CC1CCCCC1)c1ccccn1	n	n	x	n	n	-60
Nc1cc(Nc2ccc(Br)cc2)nc(N)n1	n	n	n	n	u	n
Cn1c(=O)[nH]c(=O)c2c1nc(Br)n2Cc1cccc(Br)c1	u	n	n	n	n	-81.6
COC(=O)c1ccc(-n2c(C)cc(C(=O)CCl)c2C)cc1	6.3µM	n	32µM	x	x	-84
O=C(Nc1ccc(-c2noc(CCc3ccccc3)n2)cc1)c1ccco1	u	n	n	n	u	-87.8
CCOc1ccc(CN2CCN(CC3=Cc4cccc(OC)c4OC3)CC2CCO)cc1 (stereo not given)	10µM	n	u	x	x	n
